Screening results deposited in PubChem BioAssay by Johns Hopkins Ion Channel Center.
Only some compounds are listed: those with a hit (about 1.6% of all), similar ones and a draw of the others.
KCNQ2 enhance: KCNQ2 (rat) channel potentiation; actives 0.54% (n = 310,000); B-score at 10 µM; O88943; CHO-K1 KCNQ2, FluxOR thallium flux fluorescence; active compounds read high; AID 2239;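 active = fluorescence ratio B-score at least 3 SD of library B-scores, with initial fluorescence B-score within 3 of them, cut at about 5.3 in these data; same plate scores as AID 2156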;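 also: B-score of peak minus minimum over baseline fluorescence ratio after K+ and Tl+ stimulus; positive B-score means potentiation of KCNQ2 with more thallium influx and brighter signal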
Target sequence (O88943 whole entry, looked up): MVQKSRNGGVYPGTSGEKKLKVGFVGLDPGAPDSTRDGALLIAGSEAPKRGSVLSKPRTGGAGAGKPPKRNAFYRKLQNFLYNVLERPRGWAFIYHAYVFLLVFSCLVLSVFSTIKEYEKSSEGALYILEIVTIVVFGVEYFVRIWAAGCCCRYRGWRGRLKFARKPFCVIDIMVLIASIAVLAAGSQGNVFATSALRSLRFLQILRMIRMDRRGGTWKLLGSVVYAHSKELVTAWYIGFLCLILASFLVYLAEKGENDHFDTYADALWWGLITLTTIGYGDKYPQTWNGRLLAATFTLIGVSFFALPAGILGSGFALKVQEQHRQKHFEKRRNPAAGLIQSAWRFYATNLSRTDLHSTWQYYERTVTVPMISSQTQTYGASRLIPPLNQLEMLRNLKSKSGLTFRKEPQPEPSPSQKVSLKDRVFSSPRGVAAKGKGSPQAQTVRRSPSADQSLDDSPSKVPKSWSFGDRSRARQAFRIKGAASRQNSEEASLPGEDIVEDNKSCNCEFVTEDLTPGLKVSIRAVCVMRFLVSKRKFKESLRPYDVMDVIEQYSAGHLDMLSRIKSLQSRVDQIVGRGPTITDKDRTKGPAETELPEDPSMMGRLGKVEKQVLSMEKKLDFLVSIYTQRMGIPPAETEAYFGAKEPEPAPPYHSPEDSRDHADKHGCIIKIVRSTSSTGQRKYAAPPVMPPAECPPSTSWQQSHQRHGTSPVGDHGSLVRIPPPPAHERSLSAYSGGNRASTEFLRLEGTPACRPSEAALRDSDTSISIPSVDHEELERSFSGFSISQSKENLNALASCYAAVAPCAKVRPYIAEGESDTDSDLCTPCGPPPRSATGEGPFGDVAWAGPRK
KCNQ2 block: blocks the rat KCNQ2 potassium channel; actives 1.1% (n = 310,000); O88943; CHO-K1 KCNQ2, FluxOR thallium flux, 20 min; active compounds read low; AID 2156; B-score at 10 µM;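 active = fluorescence ratio B-score at most minus 3 library SDs, with starting brightness B-score within 2 library SDs, cut at about -5.5 in these data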
Kir21 conf inh: confirmation of mouse Kir2.1 potassium channel inhibitors; Kir2.1-expressing cells, FluxOR thallium flux fluorescence; active compounds read low; actives 41% (n = 2,300); shares compounds with KCNQ2 enhance; Tl flux remaining, % of negative control (active compounds read low), % at 10 µM;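 active = Primary-screen hit whose thallium flux fell at least 3 control SD below untreated wells in both duplicates, with normal baseline fluorescence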;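 also: 0% = blank wells without stimulus and 100% = stimulated no-compound controls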
HEK293 ctr: counter-screen for Kir2.1 inhibitors: effect in parental HEK293 cells. AID 2105. shares compounds with KCNQ2 enhance. actives 19% (n = 2,300). FluxOR thallium flux fluorescence; 0% = unstimulated blank wells. FluxOR signal as % of negative control (100 = no effect), % at 10 µM;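 active = dye signal at least 3 control SD above or below untreated wells in both duplicates, raw fluorescence within 3, either direction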;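 also: percent is based on the flux ratio of peak minus minimum fluorescence over baseline F0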
CHO-K1 Tl ctr: alters thallium flux in parental CHO-K1 cells, KCNQ2 counter-screen | shares compounds with KCNQ2 enhance | FluxOR thallium flux fluorescence; zero = vehicle mean+3SD, 100% = vehicle-minus-blank window | activity increase over 3SD of controls, % at 10 µM | actives 43% (n = 1,200) | AID 2282;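 active = signal rise of at least 3 SD above the untreated control mean, in both duplicate wells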;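 also: counter screen of KCNQ2 potentiator hits so any rise reflects channel-independent effects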
KCNQ1 sel pot: human KCNQ1 counter-target activity of KCNQ2 potentiators; CHO KCNQ1 stable, FluxOR thallium flux fluorescence; beyond 3SD, as % of vehicle-control signal; shares compounds with KCNQ2 enhance; actives 28% (n = 1,200); activation over 3SD threshold, % at 10 µM;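 active = fluorescence ratio rise of at least 3 SD of vehicle wells above their mean, in both replicate wells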;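 also: 0% = vehicle mean plus 3 SD and 100% = vehicle minus unstimulated blank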
KCNQ2 pot confirm: confirmation of rat KCNQ2 potassium channel potentiators; shares compounds with KCNQ2 enhance; CHO-KCNQ2 cells, FluxOR thallium flux fluorescence; potentiation, less the hit threshold, % at 10 µM; actives 68% (n = 1,200); AID 2287;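 active = fluorescence ratio rising 3 SD or more over the vehicle control mean in both replicates, plus primary screen hit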;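 also: peak minus minimum thallium fluorescence divided by baseline after K/Tl stimulus; 0% = vehicle mean plus 3 SD and 100% = vehicle minus unstimulated blank difference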
Kir21 spec: mouse Kir2.1 off-target activity of KCNQ2 potentiators; shares compounds with KCNQ2 enhance; HEK293 Kir2.1, FluxOR thallium flux fluorescence; activity over 3SD threshold, % at 10 µM; actives 2% (n = 1,200);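 active = fluorescence ratio rise of at least 3 SD above the vehicle-control mean, seen in both replicates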;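 also: 0% = vehicle mean plus 3 SD and 100% = vehicle minus no-stimulus blank window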
KCNQ2 W236L MoA: potentiates the retigabine-insensitive rat KCNQ2 W236L mutant channel | shares compounds with KCNQ2 enhance | CHO KCNQ2-W236L, automated patch clamp current | current increase over 3SD of negative controls (%), active compounds read high, % at 25 µM | actives 10% (n = 940);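 active = current increase at least 3 SD of the untreated controls above them in both duplicate recordings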
The depositor's hits bear a star.

CCN(c1ccc(NC(=O)CCc2nc3sc4c(c3c(=O)[nH]2)CCCC4)cc1)C(C)C was read as KCNQ2 enhance 0.31 and KCNQ2 block inactive.
For CC(=O)Oc1cccc(C(=O)Nc2ccc(NC(=O)c3cccs3)cc2)c1 the results were KCNQ2 block inactive.
`Cc1cc(C)cc(NC(=S)N2CCC(NC(=O)C3CC3)CC2)c1` gave KCNQ2 enhance 0.01 and KCNQ2 block inactive.
c1cnc(N2CCN(c3cnccn3)CC2)nc1 was read as KCNQ2 enhance 0.08 and KCNQ2 block inactive.
O=C(NC(=S)Nc1cccc(C(F)(F)F)c1)c1csnn1 was read as KCNQ2 enhance 18*, KCNQ2 block inactive, Kir21 conf inh inactive, HEK293 ctr 442%*, CHO-K1 Tl ctr -18, KCNQ1 sel pot -11, KCNQ2 pot confirm 80*, Kir21 spec -17 and KCNQ2 W236L MoA inactive.
COc1ccc(OCC(=O)NNC(=O)C(=O)Nc2cc(OC)ccc2OC)cc1 was read as KCNQ2 enhance 11*, KCNQ2 block inactive, Kir21 conf inh inactive, HEK293 ctr 264%*, CHO-K1 Tl ctr 42*, KCNQ1 sel pot -5, KCNQ2 pot confirm 8.0*, Kir21 spec -26 and KCNQ2 W236L MoA inactive.
`CC(C)(C)c1ccc(OCC(=O)NCC(c2cccs2)N2CCOCC2)cc1` (configuration not stated) gave KCNQ2 enhance 0.26 and KCNQ2 block inactive.
COc1ccc(N2C(=O)NC(NS(=O)(=O)c3ccc(NC(C)=O)cc3)(C(F)(F)F)C2=O)cc1 (configuration not stated) was read as KCNQ2 enhance 0.46 and KCNQ2 block inactive.
Screening CCC(=O)N(CC)c1nc(-c2ccc(OC)cc2)cs1 returned KCNQ2 enhance 2.6, KCNQ2 block inactive, Kir21 conf inh inactive and HEK293 ctr inactive.
`CCCn1c(NCc2cccc(OC)c2O)nc2ccccc21` gave KCNQ2 block inactive.
For COc1ccc(C(=O)/C(=C\c2ccco2)N2C=CC=CC2=C(C#N)C#N)cc1 the results were KCNQ2 block inactive, Kir21 conf inh 70%* and HEK293 ctr 61%*.
For CC(C)CC(NC(=O)C1CCC(C)CC1)C(=O)NCc1ccco1 (configuration not stated) the results were KCNQ2 block inactive.
CC1(C)CC(=O)C(N=Nc2ccc(-c3ccccc3)cc2)=C(O)C1 was read as KCNQ2 block inactive.
Screening COc1ccc(OC)c(C(=O)CSc2nnc(-c3cccs3)n2C)c1 returned KCNQ2 enhance 0.04 and KCNQ2 block inactive.
Screening COc1ccc(CCN2CCCC(CN(C)Cc3cccc(OC)c3)C2)cc1 (configuration not stated) returned KCNQ2 enhance 0.89, KCNQ2 block inactive, Kir21 conf inh 33%* and HEK293 ctr inactive.
Screening COCCNc1nnc(SCC(=O)NNC(=O)c2ccc([N+](=O)[O-])cc2)s1 returned KCNQ2 enhance 1.9 and KCNQ2 block inactive.
OCc1cc(C(O)CNCCCCCCOCCCCc2ccccc2)ccc1O (configuration not stated) was read as KCNQ2 enhance 0.73, KCNQ2 block inactive, Kir21 conf inh 32%* and HEK293 ctr inactive.
For CCN1CCN(c2ccc(N3CCN(C(=O)c4ccc(Br)o4)CC3)nn2)CC1 the results were KCNQ2 block inactive.
For Nc1nc(-c2ccc(Cl)cc2)nn1C(=O)c1cccs1 the results were KCNQ2 enhance 0.01 and KCNQ2 block inactive.
CC1(C)C(=O)OC(c2c3ccccc3cc3ccccc23)C(C)(C)C1=O (configuration not stated) was read as KCNQ2 enhance 6.2*, KCNQ2 block inactive, Kir21 conf inh inactive, HEK293 ctr inactive, CHO-K1 Tl ctr 12*, KCNQ1 sel pot 90*, KCNQ2 pot confirm -6 and Kir21 spec -31.
`C/C(=N\Nc1nncc2ccccc12)c1ccc(C(C)(C)C)cc1` gave KCNQ2 enhance 5.9*, KCNQ2 block inactive, Kir21 conf inh inactive, HEK293 ctr inactive, CHO-K1 Tl ctr 65*, KCNQ1 sel pot -21, KCNQ2 pot confirm -33 and Kir21 spec -40.
Screening CCOc1cc(CNCCO)cc(Br)c1OCc1ccc(Cl)cc1Cl returned KCNQ2 enhance -13, KCNQ2 block -13*, Kir21 conf inh 21%* and HEK293 ctr inactive.
`COc1ccc(CNCc2ccc3ccccc3c2)c(OC)c1` gave KCNQ2 enhance 4.5, KCNQ2 block inactive, Kir21 conf inh 24%* and HEK293 ctr inactive.
CCN(CC)CCNC(=O)c1cc2c(-c3ccc(Cl)cc3)nn(C)c2s1 was read as KCNQ2 block inactive.
`O=C(CN1CCN(c2ccc(O)cc2)CC1)NC(=O)NCc1ccco1` gave KCNQ2 block inactive.
`CNc1ncnc2sc(-c3ccccc3)cc12` gave KCNQ2 enhance 0.27 and KCNQ2 block inactive.
O=C(CSc1nnc(-c2ccc3c(c2)OCO3)o1)Nc1ncc(C(F)(F)F)cc1Cl was read as KCNQ2 enhance 1.6 and KCNQ2 block inactive.
`COc1cc(C(=O)NC(=S)Nc2ccccc2N2CCOCC2)cc(OC)c1OC` gave KCNQ2 block inactive.
COc1ccc(Cl)c2sc(N(CCN(C)C)C(=O)CCS(=O)(=O)c3ccc(C)cc3)nc12 was read as KCNQ2 block inactive.
Screening CCOc1cc(/C=C2\C(=O)ON=C2c2ccccc2)cc(Br)c1O returned KCNQ2 enhance 2, KCNQ2 block inactive, Kir21 conf inh inactive and HEK293 ctr 46%*.
For Cc1ccc(S(=O)(=O)NCC(=O)N/N=C/c2ccccc2O)cc1 the results were KCNQ2 block inactive.
`Cn1c(CNc2nc3ccccc3n2C)nc2ccccc21` gave KCNQ2 block inactive.
For COc1ccc2nc(SCC(=O)Nc3ccc(S(=O)(=O)N4CCCC4)cc3)c(C#N)cc2c1 the results were KCNQ2 enhance 0.76 and KCNQ2 block inactive.
`CCC(C)(C)n1nnnc1C(c1cc2cc(OC)ccc2[nH]c1=O)N1CCc2ccccc21` (configuration not stated) gave KCNQ2 enhance 3 and KCNQ2 block inactive.
`C(=N\n1cnnc1)/c1ccccn1` gave KCNQ2 block inactive.
